From PubChem BioAssay (NCATS)
Results filed as inconclusive are left out. Calls of active or inactive are those of the source. Calls come from the whole dose curve; as a rule, active = well fitted curve in the direction sought with a large enough effect; inconclusive = small, poorly fitted or top-dose-only effect, or another doubt; inactive = no such curve, though single readings can be large; an effect the other way counts as inactive or inconclusive.

Legend:
[1] = target: Pyruvate kinase (Leishmania mexicana) (UniProt Q27686); test: qHTS Validation Assay for Inhibitors of Leishmania Mexicana Pyruvate Kinase (AID 945)
Sequence of Pyruvate kinase (Leishmania mexicana) (Q27686 2-499 E452W): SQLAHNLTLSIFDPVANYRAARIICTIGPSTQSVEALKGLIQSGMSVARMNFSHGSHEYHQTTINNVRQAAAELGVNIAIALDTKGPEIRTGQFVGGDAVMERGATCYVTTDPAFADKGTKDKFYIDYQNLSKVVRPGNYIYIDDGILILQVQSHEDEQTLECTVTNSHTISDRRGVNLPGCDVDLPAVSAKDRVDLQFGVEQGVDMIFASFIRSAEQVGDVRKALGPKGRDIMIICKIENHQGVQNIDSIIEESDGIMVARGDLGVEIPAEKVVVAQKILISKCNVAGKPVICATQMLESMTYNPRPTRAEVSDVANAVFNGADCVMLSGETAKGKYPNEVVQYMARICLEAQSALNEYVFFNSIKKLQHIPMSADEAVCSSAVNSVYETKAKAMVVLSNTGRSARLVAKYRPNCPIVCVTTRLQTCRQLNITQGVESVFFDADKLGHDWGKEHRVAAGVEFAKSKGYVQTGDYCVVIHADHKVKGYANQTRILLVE
Outline: (§1)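 qHTS eight-point titrations against 0.2 nM LmPYK (E451W) in imidazole buffer pH 7.2 with 0.5 mM PEP, 0.1 mM ADP; 1 h, room temperature. Readout: PKLight luminescence, normalized to neutral DMSO wells.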

[2] = MultiTox-Fluor Cytotoxicity Assay - LYMP1-001 - Dead Cells (AID 946);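 note: cells exposed to compound for 16 h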
Outline: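 Seed 2500 LYMP1-001 cells/well, incubate 5 hr at 37 C; add compound, 16 hr at 37 C; add MultiTox-Fluor reagent, 60 min RT; read dead-cell fluorescence Ex/Em=485/520. Normalize to DMSO and 15 uM tetraoctylammonium bromide.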

[3] = MultiTox-Fluor Cytotoxicity Assay - LYMP1-001 - Live Cells (AID 947)
[4] = Cell Viability - LYMP1-002 - Assay at 16 hr (AID 948)
Outline: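 In this qHTS, lymphoblastoid LYMP1-002 cells (human) receive compounds for 16 hr at 37 C. Viability is taken from CellTiter-Glo ATP luminescence, and AC50 derives from standard Hill fits.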

[5] = MultiTox-Fluor Cytotoxicity Assay - LYMP1-002 - Live Cells (AID 955)
Description: (§2) NIH Chemical Genomics Center [NCGC]
(§3) NIH Molecular Libraries Screening Centers Network [MLSCN]
(§4) National Institutes of Environmental Health Sciences [NIEHS]
(§5) National Toxicology Program [NTP]
We have developed a 1536-well cell-based assay for quantitative high throughput screening (qHTS) against a number of cell lines to determine in vitro cytotoxicity of small molecules. This particular assay uses a human lymphoblastoid cell line (LYMP1-002) purchased from Coriell Institute.
(§6) NCGC Assay Protocol Summary:
(§7) The MultiTox-Fluor Cytotoxicity Assay (Promega) is a homogeneous method to simultaneously measure the relative number of live and dead cells in culture by detecting changes in cell membrane integrity. There are two fluorogenic peptide substrates in the assay reagent. Viable cells are determined when the cell-permeant substrate (GF-AFC) enters the cell and is cleaved by protease from live cells resulting in liberated fluorophore. This live-cell protease activity restricted to viable cells is proportional to cell number. The dead cells are determined by using fluorogenic cell-impermeant peptide substrate (bis-AAF-R110) which cleaved by dead cell proteases leaking from damaged cell membrane.
Using the MultiTox-Fluor Cytotoxicity Assay, the relative number of live cells was measured in the lymphoblastoid cell line with complete culture medium following compound treatment for 16 hours. The assay was performed in opaque black Kalypsys 1536-well plates. In the screen, tetraoctylammonium bromide was used as positive control. Library compounds were measured for their ability to cause acute toxicity in the cell line, as reflected by a decrease in live cell protease activity, in a concentration-dependent manner. […] AC50 values were determined from concentration-response data modeled with the standard Hill equation.
(§8) qHTS protocol for MultiTox-Fluor Cytotoxicity assay
(§9) [Step] [Parameter] [Value] [Description]
(§10) 1. Reagent; 5 uL; 2500 lymphoblastoid cells/well
(§11) 2. Time; 5 hr; 37 C incubation
(§12) 4. Controls; 23 nL; Tetraoctylammonium bromide 6.4pM to 92 uM
(§13) 5. Time; 16 hr; 37 C incubation
(§14) 6. Reagent; 5 uL; MuliTox-Fluor Assay reagent
(§15) 7. Time; 60 min; Room Temperature
8. Detection; live-cell fluorescence (Ex/Em=405/510); EnVision plate reader
Keywords: cell viability, cytotoxicity, lymphoblastoid cell line, fluorescence, NTPHTS, NTPHTS_NCGC, NIEHS, EPA, DSSTox, MLSMR, MLSCN, NIH Roadmap, qHTS, NCGC

[6] = MultiTox-Fluor Cytotoxicity Assay - LYMP1-002 - Dead Cells (AID 960);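 note: cells exposed to compound for 16 h at 37 °C; nearly all actives have a fitted effect of over 60% in size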
Outline: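 Human lymphoblastoid LYMP1-002 cells, 2500/well, treated 16 h at 37 C; dead-cell protease cleavage of bis-AAF-R110 read by fluorescence (485/520); normalized to DMSO and 15 uM tetraoctylammonium bromide; AC50 from Hill fit.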

[7] = MultiTox-Fluor Cytotoxicity Assay - LYMP1-003 - Dead Cells (AID 961);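 note: cells exposed to compound for 16 h at 37 °C; nearly all actives have a fitted effect of over 70% in size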
Description: as §2, §3, §4, §5
We have developed a 1536-well cell-based assay for quantitative high throughput screening (qHTS) against a number of cell lines to determine in vitro cytotoxicity of small molecules. This particular assay uses a human lymphoblastoid cell line (LYMP1-003) purchased from Coriell Institute.
as §6, §7
Using the MultiTox-Fluor Cytotoxicity Assay, the relative number of dead cells was measured in the lymphoblastoid cell line with complete culture medium following compound treatment for 16 hours. The assay was performed in opaque black Kalypsys 1536-well plates. In the screen, tetraoctylammonium bromide was used as positive control. Library compounds were measured for their ability to cause acute toxicity in the cell line, as reflected by an increase in dead cell protease activity, in a concentration-dependent manner. Data were normalized to the controls for basal activity (DMSO only) and 100% stimulation (15 uM tetraoctylammonium bromide). AC50 values were determined from concentration-response data modeled with the standard Hill equation.
as §8, §9, §10, §11, §12, §13, §14, §15
8. Detection; dead-cell fluorescence (Ex/Em=485/520); EnVision plate reader
Keywords: cytotoxicity, lymphoblastoid cell line, fluorescence, NTPHTS, NTPHTS_NCGC, NIEHS, EPA, DSSTox, MLSMR, MLSCN, NIH Roadmap, qHTS, NCGC

[8] = MultiTox-Fluor Cytotoxicity Assay - LYMP1-003 - Live Cells (AID 962);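 note: cells exposed to compound for 16 hours at 37 °C; cytotoxic hits lower the live-cell protease signal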
Outline: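 LYMP1-003 lymphoblastoid cells, 2500/well in complete medium, treated 16 h at 37 C; live-cell protease cleavage of GF-AFC read by fluorescence (Ex/Em 405/510) after 60 min reagent; AC50 from Hill fits of concentration-response.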

[9] = Cell Viability - LYMP1-003 - Assay at 24 hr (AID 963)
Outline: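 Human lymphoblastoid LYMP1-003 cells, 2500/well, treated 24 h at 37 C in complete medium. Viability read as intracellular ATP by CellTiter-Glo luminescence after 30 min at room temperature; AC50 from Hill-equation fits of qHTS concentration-response.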

[10] = target: Pyruvate kinase (Leishmania mexicana) (UniProt Q27686); test: qHTS Validation Assay for Activators of Leishmania Mexicana Pyruvate Kinase (AID 959)
Outline: as §1

Q: For `Cc1oncc1C(=O)Nc1ccc(C(F)(F)F)cc1`, which outcome [1] is on record?
A: The outcome was “inactive”.

Q: For `CC(C)(Sc1ccc(CCN(CCCCC2CCCCC2)C(=O)NC2CCCCC2)cc1)C(=O)O`, which outcome [1] is on record?
A: Its outcome is “inactive”.

Q: With `Cc1ccc(N(CC2=NCCN2)c2cccc(O)c2)cc1` as the molecule, how does the outcome [1] read?
A: Its outcome is “inactive”.

Q: Which outcome [1] does the source give for `CCOC(=O)C1=C[C@@]2(CC)CCCN3CCc4c(n1c1ccccc41)[C@H]32` here?
A: The outcome was “inactive”.

Q: For `CC(=O)Oc1ccccc1C(=O)O`, which outcome [1] is on record?
A: Its outcome is “inactive”.

Q: What about the outcome [2] of the same molecule?
A: Its outcome is “inactive”.

Q: And the outcome [3]?
A: Its outcome is “inactive”.

Q: What about the outcome [4] of the same molecule?
A: Its outcome is “inactive”.

Q: And the outcome [5]?
A: Its outcome is “inactive”.

Q: And the outcome [6]?
A: The outcome was “inactive”.

Q: And the outcome [7]?
A: The outcome was “inactive”.

Q: What about the outcome [8] of the same molecule?
A: The outcome was “inactive”.

Q: What about the outcome [9] of the same molecule?
A: The outcome was “inactive”.

Q: For `Cc1[nH]c(=O)c(C#N)cc1-c1ccncc1`, which outcome [1] is on record?
A: The outcome was “inactive”.

Q: Which results are given for `Cn1cnc([N+](=O)[O-])c1Sc1ncnc2nc[nH]c12`?
A: outcome [1]: inactive; outcome [2]: inactive; outcome [3]: inactive; outcome [4]: inactive; outcome [5]: inactive; outcome [6]: inactive; outcome [7]: inactive; outcome [8]: inactive

Q: With `CNC[C@H](O)c1cccc(O)c1` as the molecule, how does the outcome [1] read?
A: The outcome was “inactive”.

Q: Which outcome [1] does the source give for `NCCc1ccc(O)c(O)c1` here?
A: Its outcome is “inactive”.

Q: With `Cc1cnc(NC(=O)C2=C(O)c3ccccc3S(=O)(=O)N2C)s1` as the molecule, how does the outcome [1] read?
A: Its outcome is “inactive”.

Q: Which outcome [1] does the source give for `Cc1[nH]c(=O)c(C#N)cc1-c1ccc2nccn2c1` here?
A: Its outcome is “inactive”.

Q: Which outcome [1] does the source give for `O=c1n(CCCN2CCN(c3cccc(Cl)c3)CC2)nc2ccccn12` here?
A: Its outcome is “inactive”.

Q: Which outcome [1] does the source give for `CCCCNc1cc(C(=O)O)cc(S(N)(=O)=O)c1Oc1ccccc1` here?
A: Its outcome is “inactive”.

Q: With `NC[C@H](O)c1ccc(O)c(O)c1` as the molecule, how does the outcome [1] read?
A: The outcome was “inactive”.

Q: With `CC(C)NCC(O)COc1ccc(COCCOC(C)C)cc1` (stereo not given) as the molecule, how does the outcome [1] read?
A: The outcome was “inactive”.

Q: For `O=NN(CCCl)C(=O)NCCCl`, which outcome [1] is on record?
A: Its outcome is “inactive”.

Q: With `NS(=O)(=O)c1cc2c(cc1Cl)NC=NS2(=O)=O` as the molecule, how does the outcome [1] read?
A: Its outcome is “inactive”.

Q: And the outcome [2]?
A: Its outcome is “inactive”.

Q: What about the outcome [3] of the same molecule?
A: The outcome was “inactive”.

Q: And the outcome [4]?
A: The outcome was “inactive”.

Q: And the outcome [5]?
A: The outcome was “inactive”.

Q: And the outcome [7]?
A: Its outcome is “inactive”.

Q: And the outcome [8]?
A: The outcome was “inactive”.

Q: What about the outcome [9] of the same molecule?
A: The outcome was “inactive”.

Q: For `Nc1nc2ccc(OC(F)(F)F)cc2s1`, which outcome [10] is on record?
A: The outcome was “inactive”.
